The campaign covered roughly 320,000 compounds. About 8,000 (2.5%) were called active. Rule as the data show it: active = activation above about 47%; inactive = the rest. The entries come from a sample that favours actives as a whole.
target: Aryl hydrocarbon receptor (Homo sapiens) (UniProt P35869); test: AHR activators, primary screen, cell-based, luminescence, luciferase reporter, human (AID 2796); conditions: AHR-responsive luciferase reporter cells, at 5 µM, stronger effect = higher value;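 also: 0% = vehicle wells and 100% = reference agonist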
Sequence (P35869 whole entry, looked up): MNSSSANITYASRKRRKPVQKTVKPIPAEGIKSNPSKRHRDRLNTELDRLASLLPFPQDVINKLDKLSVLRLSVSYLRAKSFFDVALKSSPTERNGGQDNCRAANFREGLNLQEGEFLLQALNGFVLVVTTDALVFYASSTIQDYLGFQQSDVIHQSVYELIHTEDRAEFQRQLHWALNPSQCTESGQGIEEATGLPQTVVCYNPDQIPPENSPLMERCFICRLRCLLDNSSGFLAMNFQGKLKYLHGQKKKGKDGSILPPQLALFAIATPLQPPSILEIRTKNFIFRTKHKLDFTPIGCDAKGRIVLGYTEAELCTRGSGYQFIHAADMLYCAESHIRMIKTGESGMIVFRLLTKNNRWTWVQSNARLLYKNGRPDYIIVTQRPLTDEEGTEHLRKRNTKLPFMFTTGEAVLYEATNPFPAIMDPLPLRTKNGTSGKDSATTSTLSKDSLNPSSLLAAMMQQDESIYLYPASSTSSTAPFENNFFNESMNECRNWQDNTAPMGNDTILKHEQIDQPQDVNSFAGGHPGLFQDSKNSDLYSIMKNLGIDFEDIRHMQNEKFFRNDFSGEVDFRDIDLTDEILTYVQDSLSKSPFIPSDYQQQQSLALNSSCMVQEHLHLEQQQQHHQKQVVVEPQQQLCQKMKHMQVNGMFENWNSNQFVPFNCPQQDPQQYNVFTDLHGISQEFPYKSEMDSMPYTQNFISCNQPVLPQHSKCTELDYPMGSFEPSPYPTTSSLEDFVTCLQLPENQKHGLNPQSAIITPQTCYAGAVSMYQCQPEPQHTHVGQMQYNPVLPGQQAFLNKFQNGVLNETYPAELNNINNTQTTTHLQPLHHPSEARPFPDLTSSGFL

Row | SMILES | activation
1 | COc1ccc(S(=O)(=O)N2CCOCC2)cc1NC(=O)CSc1ncnc2ccccc12 | 13.1% (inactive)
2 | CCC(C)Sc1nc(C)nc2c1c(=O)n(C)c(=O)n2C (stereo unspecified) | 54% (active)
3 | O=C(Cc1c(F)cccc1Cl)Nc1ccc(-n2cnnn2)cc1 | 0.09% (inactive)
4 | CCN(c1ccccc1)S(=O)(=O)c1ccc(C(=O)Nc2ccccc2OC)cc1 | 1.62% (inactive)
5 | O=C(Cn1c(NCCO)nc2ccccc21)c1ccc(Cl)cc1Cl | 103% (active)
6 | C=CCN(CC=C)S(=O)(=O)c1ccc(C(=O)Nc2nc3c(s2)CCc2ccccc2-3)cc1 | 50.7% (active)
7 | COc1ccc2nc(Nc3nc(-c4cc5ccccc5oc4=O)cs3)sc2c1 | 56.3% (active)
8 | Cc1cc(C)n(CC(O)CN(c2ccccc2)S(=O)(=O)c2ccc3ccccc3c2)n1 (stereo unspecified) | 2.73% (inactive)
9 | O=C(NCc1ccc2c(c1)OCO2)c1c(-c2ccsc2)sc2ccccc12 | 44.7% (inactive)
10 | CCN(CC)S(=O)(=O)c1ccc(N2CCCC2)c(NC(=O)c2ccc([N+](=O)[O-])o2)c1 | 0.5% (inactive)
11 | CC[C@@]1(C(=O)OC)N[C@H](CN(C)C(C)=O)[C@@H]2C(=O)N(C)C(=O)[C@@H]21 | -0.36% (inactive)
12 | CCCCC[C@@H]1C=C(C(=O)O)[C@H](c2ccc(C#N)cc2)N1S(=O)(=O)c1ccc(C)cc1 | -1.14% (inactive)
13 | COc1ccc(N(Cc2ccc(N(C)C)cc2)C(=O)c2ccc(S(C)(=O)=O)cc2)cc1 | -2.92% (inactive)
14 | CCOc1ccc(NC(=O)CCS(=O)(=O)c2ccc3c(c2)CCCN3C(=O)CC)cc1 | 4.35% (inactive)
15 | CC(C)C(=O)Nc1c(O)c2ccccc2[nH]c1=O | -0.12% (inactive)
16 | CCCCc1ccc(NC(=O)NCc2cccnc2)cc1 | 7.22% (inactive)
17 | COc1cccc(CC(=O)Nc2ccc(-c3csc(C)n3)cc2)c1 | -4.95% (inactive)
18 | COc1cc2ccccc2cc1C(=O)Nc1nc(C)c(C(C)=O)s1 | 6.6% (inactive)
19 | COc1ccccc1NC(=O)c1c(Br)cnn1C | 57.9% (active)
20 | Cc1cc(Cl)ccc1OCCCC(=O)Nc1cccc(-n2cnnn2)c1 | 2.58% (inactive)
21 | O=C(COC(=O)COc1ccccc1F)Nc1cccc(S(=O)(=O)N2CCCCC2)c1 | 0.3% (inactive)
22 | CCOC(=O)N1CCN(C(=O)CSc2nc(C)nc3c2c(=O)n(C)c(=O)n3C)CC1 | -2.19% (inactive)
23 | COc1ccc(C(=O)N2CCN(c3ccc(C(C)=O)cc3F)CC2)cc1S(=O)(=O)NC1CC1 | 2.09% (inactive)

Row | SMILES | activation
24 | CC1CC(C)CN(C(=O)C2CC(=O)N(c3ccc(F)cc3)C2)C1 (stereo unspecified) | -4.43% (inactive)
25 | C(=N\Nc1ccc2ccccc2n1)/c1ccc2c(c1)OCO2 | 101% (active)
26 | CCC(C)NC(=O)C1CCCN(C(=O)NC2CCCCC2)C1 (stereo unspecified) | 2.48% (inactive)
27 | COc1ccc(C)cc1Nc1nc(C)nc2c1oc1ccccc12 | 13.4% (inactive)
28 | O=C(Nc1ccc2ccccc2c1)Nc1ccc2snnc2c1 | 7.08% (inactive)
29 | Cc1nc2c(ncn2-c2ccccc2)c(=O)n1NC(=O)CN1CCCC1 | 0.17% (inactive)
30 | Cc1cccc(N(C(=O)Cn2nnc(-c3ccc(C)o3)n2)C(C(=O)NC2CCCC2)c2ccncc2)c1 (stereo unspecified) | -1.02% (inactive)
31 | O=S(=O)(NCC1CCCO1)c1cnc(Cl)c(Cl)c1 (stereo unspecified) | -2.6% (inactive)
32 | S=c1[nH]nc(-c2cc(-c3ccccc3)n[nH]2)n1/N=C/c1c2ccccc2cc2ccccc12 | 63.2% (active)
33 | COc1ccc(Nc2ncc(F)c(N3CCOCC3)n2)cc1 | 22.4% (inactive)
34 | Fc1ccc(-c2ccc(NCCN3CCOCC3)nn2)cc1 | 2.58% (inactive)
35 | Cc1ccc(C(=O)NNC(=O)c2cccs2)cc1 | -3.24% (inactive)
36 | CCOc1ccc(C(O)Cc2nc3ccccc3n2C)cc1 (stereo unspecified) | 118% (active)
37 | Cc1ccc(-c2csc(-c3c[nH]c4ccccc34)n2)cc1 | 74.3% (active)
38 | CC(NC(=O)COc1ccc(-c2ccccc2)cc1)C1CCCO1 (stereo unspecified) | 19.8% (inactive)
39 | CC(=O)Nc1nc2ccccc2n1Cc1ccc(C)cc1 | 1.47% (inactive)
40 | O=C(CSc1n[nH]c(-c2cccnc2)n1)Nc1ccnc2ccccc12 | 8.3% (inactive)
41 | COc1ccccc1NC(=O)C1=C(C)NC(=O)NC1c1ccc(C)s1 (stereo unspecified) | 5.73% (inactive)
42 | c1ccc2c(CNn3cnnc3)cccc2c1 | 0.98% (inactive)
43 | COc1cccc(NC(=O)Nc2nnc(N3CCCCC3C)s2)c1 (stereo unspecified) | 62.3% (active)
44 | COc1ccccc1/C=N\Nc1cc(C)nc(-n2nc(C)cc2C)n1 | 70.2% (active)
45 | CCOC(=O)c1ccc(-c2ccc(C(=O)Nc3cccnc3)o2)cc1 | 48.9% (active)
46 | O=c1c2ccccc2c(-c2ccccc2)nn1-c1ccccn1 | 0.2% (inactive)

Row | SMILES | activation
47 | O=C1NC[C@@H](Cc2ccc(O)cc2)N(CCc2cccc(F)c2)C1=O | -0.45% (inactive)
48 | Cn1cncc1C#Cc1c(-c2ccsc2)sc2ccccc12 | 52.7% (active)
49 | O=C(Cc1ccc([N+](=O)[O-])cc1)N/N=C/c1ccco1 | 1.25% (inactive)
50 | COc1ccc(NS(=O)(=O)c2ccc(NC(=O)c3ccc(N(C)S(C)(=O)=O)cc3)cc2)cc1 | -0.42% (inactive)
51 | C=CCN1C2CCCC1CC(NC(=S)Nc1cccc(OC)c1)C2 (stereo unspecified) | -0.24% (inactive)
52 | O=C(Nc1nnc(C2CC2)s1)c1ccccn1 | -1.71% (inactive)
53 | CCN1C(=O)C(C(=O)NC(C)c2ccccc2)C2CC1(C)Oc1ccccc12 (stereo unspecified) | 2.9% (inactive)
54 | CCC(=O)Nc1sc(C(=O)Nc2ccccc2)c(C)c1C(=O)OC | -2.8% (inactive)
55 | Cc1csc(=O)n1CC(=O)Nc1ccc(S(C)(=O)=O)cc1 | -1.77% (inactive)
56 | NNC(=O)c1oc2nc(-c3ccccc3)cc(-c3ccco3)c2c1N | 76.1% (active)
57 | O=C(NC1CC1)C1=C[C@H](c2c[nH]c3ccccc23)C[C@H](OCc2ccc(CO)cc2)O1 | 135% (active)
58 | CC1(C)CC(=O)C=C(c2ccc3ncccc3c2)C1 | 8.47% (inactive)
59 | COc1ccccc1-c1nnc(SCC(=O)Nc2ccccc2)o1 | 75.5% (active)
60 | O=C(Nc1cccc(S(=O)(=O)N2CCCCC2)c1)c1cncc(Br)c1 | 17.9% (inactive)
61 | Cc1cccc(N=C2SC(C)CN2C(=O)CN2C(=O)NC3(CCCC3)C2=O)c1 (stereo unspecified) | 2.39% (inactive)
62 | COc1ccc2sc(-c3ccc(S(C)(=O)=O)cc3)c(C#Cc3cncn3C)c2c1 | 39.3% (inactive)
63 | Cc1cccc(NC(=O)/C=C/c2ccc3c(c2)OCO3)n1 | -3.06% (inactive)
64 | CC(OC(=O)CCCc1c[nH]c2ccccc12)C(=O)Nc1ccc(S(N)(=O)=O)cc1 (stereo unspecified) | 0.81% (inactive)
65 | Cc1cccc(-c2oc3ccc(-c4ccc5c(c4)OCO5)cc3c2C#Cc2cncn2C)c1 | 26.5% (inactive)
66 | Oc1c(Cl)cc(Cl)c(Cl)c1Cc1c(O)c(Cl)cc(Cl)c1Cl | 0.28% (inactive)
67 | Cc1ccc(Nc2nc(N3CCOCC3)nc(N3CCOCC3)n2)cc1Cl | 12.7% (inactive)
68 | N#Cc1ccccc1NC(=O)c1ccc2c(c1)OCO2 | 32.1% (inactive)
69 | Cc1ccc(C(=O)Cc2nnc(C)s2)cc1 | -0.8% (inactive)

Row | SMILES | activation
70 | CCC1(C)Cc2c(sc3nc(SC)[nH]c(=O)c23)CO1 (stereo unspecified) | -2.64% (inactive)
71 | CCc1ccc(CNC(=O)CCc2nc(-c3cccs3)no2)cc1 | 4.73% (inactive)
72 | Cc1c(C(=O)NC(=S)NCc2cccnc2)oc2ccccc12 | 6.27% (inactive)
73 | CC(C)[C@H](NC(=O)N1CCn2c1nc1ccccc12)C(=O)NCc1ccc2c(c1)OCO2 | 6.92% (inactive)
74 | CC(=O)Nc1ccc(S(=O)(=O)NC(C)C(=O)OCCOc2ccc(F)cc2)cc1 (stereo unspecified) | -0.37% (inactive)
75 | COc1ccc(NC(=O)C(CC(C)C)NC(=O)C2CCC(C)CC2)cc1 (stereo unspecified) | 1.21% (inactive)
76 | Cc1ccccc1NS(=O)(=O)CCCCC(Cl)(Cl)Cl | -0.27% (inactive)
77 | Cc1cc(O)ccc1NC1=CC(=O)CC(C)(C)C1 | 15.2% (inactive)
78 | O=C(COC(=O)C1CCCO1)Nc1nc(-c2ccc(F)cc2)cs1 (stereo unspecified) | -1.85% (inactive)
79 | Fc1cccc(CSc2nnc3ccc(-c4ccncc4)nn23)c1 | 4.81% (inactive)
80 | Cc1ccc2c(Cl)c(C(=O)Nc3nn[nH]n3)sc2c1 | 1.09% (inactive)
81 | Cc1cccc(C)c1NC(=O)C1CCCN1C(=O)OC(C)(C)C (stereo unspecified) | 4.06% (inactive)
82 | CCOc1c2ccc(C(=O)NC3CCCc4ccccc43)cc2nn1CC (stereo unspecified) | 7.2% (inactive)
83 | CNC(=S)N1N=C(c2ccccc2)CC1c1ccc(Br)cc1 (stereo unspecified) | 1.39% (inactive)
84 | COc1ccccc1C(=O)NC(=S)Nc1ccccc1N1CCCCC1 | 76.4% (active)
85 | O=C(O)CCN1C(=O)CC2(CCCCC2)C1=O | -1.21% (inactive)
86 | Cc1cc(=O)oc2cc(NC(=O)C(C)Oc3ccccc3)ccc12 (stereo unspecified) | 2.24% (inactive)
87 | COc1cccc(-c2nnc(SCCOc3ccc4c(C)cc(=O)oc4c3)o2)c1 | -2.36% (inactive)
88 | COc1ccccc1NC(=O)c1cc(Cl)nnc1Cl | 17.1% (inactive)
89 | Cc1ccc(CNC(=O)CC2Sc3ccccc3NC2=O)cc1 (stereo unspecified) | 4% (inactive)
90 | COc1ccc(CN2CCN(Cc3cn(C)nc3-c3ccccc3)CC2CCO)c(C)c1C (stereo unspecified) | 2.04% (inactive)
91 | CC1CCN(C(=S)c2cccc([N+](=O)[O-])c2)CC1 | -3.58% (inactive)

Source: PubChem BioAssay AID2796 (The Scripps Research Institute Molecular Screening Center, 2010)
